Screening data as filed in PubChem.
Most compounds without a hit are left out; they make up all but 8% or so of the library.
SW480 rerep: inducers of DNA re-replication in SW480 colon cancer cells; Potency, µM (titrated, usually from 46.1 µM), usual class: activators; SW480 DNA re-replication, Hoechst DNA content imaging, 48 h; 340,000 tested, 1.8% active; note: nearly all actives have a fitted effect of over 55% in size
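Quantitative HTS format with DMSO vehicle controls; 48 hr drug incubation at 37 C, then 40 min Hoechst staining and scanning imager measurement at 405 nm excitation.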
HT1080 IDH1KD tx: toxicity to HT-1080 IDH1 knockdown cells (counter line) | Potency, µM (doses to about 46.1 µM), most hits filed as cytotoxic | HT-1080 IDH1 knockdown viability, ATP luminescence, 48 h | 360,000 tested, 2% active | AID 686971
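IDH1KD HT-1080 cells, 750/well, RPMI + 5% FBS; compound pinned after 2 h settling; 48 h, 37 °C; CellTiter-Glo luminescence; % activity normalised to DMSO and no-cell wells; curves fitted, classed by r2 and efficacy.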
KB-3-1 cytotox: KB-3-1 parental cell cytotoxicity; KB-3-1 viability, CellTiter-Glo ATP luminescence, 72 h; 400,000 tested, 1.4% active; Potency, µM (top dose mostly 46.1 µM), actives largely listed as cytotoxic; AID 1347075; note: nearly all actives have a fitted effect of over 60% in size
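Cytotoxicity measured as CellTiter-Glo luminescence after 72 h at 37 C. Compound titrations were pinned onto drug-naive KB-3-1 parental adenocarcinoma cells grown in DMEM with 10% FBS, and normalized data fitted to concentration-response curves.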
HT1080-NT tox: kills 2HG-producing HT-1080-NT fibrosarcoma cells | HT-1080-NT fibrosarcoma viability, CellTiter-Glo ATP luminescence, 48 h | Potency, µM (highest dose often 46.1 µM), hits mostly cytotoxic | 360,000 tested, 1.6% active;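 note: NT is the 2HG producing partner of a matched IDH1 knockdown line; nearly all actives have a fitted effect of over 55% in size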
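Luminescent CellTiter-Glo readout after 48 hours of compound exposure at 37 degrees C defined viability of HT-1080-NT cells. Activity was normalized to DMSO wells and cell-free media wells; concentration-response curves were fitted and assigned curve classes.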
MCF10A rerep: induces DNA re-replication in MCF 10a normal breast cells; Potency, µM (titrated, usually from 46.1 µM), most hits filed as activators; 350,000 tested, 2.9% active; MCF 10A DNA re-replication, Hoechst nuclear intensity, 48 h; note: nearly all actives have a fitted effect of over 50% in size
KB-V1 cytotox: kills drug-selected multidrug resistant KB-V1 cells. KB-V1 MDR cells viability, CellTiter-Glo, 72 h. Potency, µM (titrated, usually from 46.1 µM), hits mostly cytotoxic. 400,000 tested, 3.4% active. AID 1347076; note: nearly all actives have a fitted effect of over 60% in size
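Compound-treated KB-V1 multidrug-resistant cells, 72 h, 37 degrees C; viability by CellTiter-Glo. Fitted qHTS curves give the values.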
A number is an active result; - = inactive; ? = inconclusive; . = no result given; ! = not confirmed by another sample; [ ] = dose if it differs, or a comment. Calls come from the whole dose curve; as a rule, active = well fitted curve in the direction sought with a large enough effect; inconclusive = small, poorly fitted or top-dose-only effect, or another doubt; inactive = no such curve, though single readings can be large; an effect the other way counts as inactive or inconclusive.

SMILES	SW480 rerep	HT1080 IDH1KD tx	KB-3-1 cytotox	HT1080-NT tox	MCF10A rerep	KB-V1 cytotox
Cc1nc2ccccc2n1CC(=O)NCc1ccccc1	-	-	?	-	-	6.5µM
COc1ccccc1Oc1coc2cc(OC(=O)N3CCOCC3)ccc2c1=O	-	-	?	-	-	23µM
Cc1ccc(N2CCN(C(=O)NCc3noc4ccc(C)cc34)CC2)c(C)c1	.	.	-	.	.	-
Cc1ccc(S(=O)(=O)N(C(=O)c2ccncc2)c2ccc3oc4c(c3c2)CCCC4)cc1[N+](=O)[O-]	-	-	-	-	14.6µM	?
COc1ccccc1NC(=O)N(Cc1cccs1)Cc1cc2cc3c(cc2[nH]c1=O)OCO3	?	?	?	?	21µM	?
CC(C)c1cc(C(=O)Nc2ccc3c(c2)OCO3)no1	-	-	-	-	-	-
COc1ccccc1-c1cc(C(F)(F)F)c(C#N)c(=O)[nH]1	-	-	-	-	?	-
CCCn1c(CNC(=O)c2ccccc2)nc2ccccc21	-	-	-	-	-	23µM
COc1ccc(OCCn2nnc3sc4c(c3c2=O)CCC(C(C)(C)C)C4)cc1 (centres undefined)	.	.	-	.	.	-
O=C(N/C(=C/c1ccco1)C(=O)N1CCCCCC1)c1cccs1	-	?	-	-	-	21µM
COc1ccccc1CCNC(=O)Cn1ccc2cc(S(=O)(=O)N3CCCCC3)ccc21	.	.	-	.	.	-
CCN1CCOC(=O)C1CC(=O)Nc1cc(C)ccc1OC (centres undefined)	.	.	-	.	.	?
CCc1nc2nc(C)cc(Nc3cc(C)ccc3C)n2n1	.	.	-	.	.	-
Cc1oc(-c2ccccc2F)nc1CN1CCC(C(=O)NCc2cccnc2)CC1	-	-	-	-	-	-
Cc1cc(=O)oc2cc(O)cc(O)c12	?	1.6µM	?	-	-	-
COc1ccc(N=C2S/C(=C\c3cc(C)n(C)c3C)C(=O)N2CC(C)C)cc1	-	-	-	-	-	2.6µM
Cn1c(=O)c(C(=O)Nc2ccccc2S(N)(=O)=O)c(O)c2ccccc21	-	-	-	-	-	?
COCCCn1c(=N)c(C(=O)NCc2cccnc2)cc2c(=O)n3cc(C)ccc3nc21	.	.	-	.	.	?
CCc1ccc(OCC(=O)Nc2ccncc2)c(Br)c1	?	?	?	?	?	9.2µM
CS(=O)(=O)c1nsc2nc(=O)c(/C=C3\C=Nc4ccccc43)c(N)n12	-	-	-	-	-	-
O=C(COC(=O)c1cc(-c2cccs2)nc2ccccc12)c1ccc(Br)cc1	.	.	-	.	.	-
CC(=O)c1nn(-c2cccc(Br)c2)cc1C(=O)c1ccc(Cl)cc1	?	?	-	?	4.61µM	-
CCCc1nc2c3ccccc3ccn2c1Cc1ccc(C)cc1	.	?	-	?	.	-
O=C(O)CCC(=O)N1CCN(c2nc(-c3ccccc3)c3cc(Br)ccc3n2)CC1	?	-	-	-	23µM	-
CC1=C(c2ccc(C)c(C)c2)S(=O)(=O)N=C1N1CCC(C(=O)N2CCC(C)CC2)CC1	.	.	-	.	.	-
SMILES	SW480 rerep	HT1080 IDH1KD tx	KB-3-1 cytotox	HT1080-NT tox	MCF10A rerep	KB-V1 cytotox
O=S(=O)(Nc1cc(Sc2cccc3cccnc23)c(O)c2ccccc12)c1ccc(F)cc1	0.73µM	21µM	3.3µM	23µM	10µM	?
CCc1ccc(-c2cc3c(N4CCN(c5ccccc5)CC4)nccn3n2)cc1	.	.	-	.	.	-
COc1ccc(Nc2cnn(-c3nc4ccccc4s3)c(=O)c2Cl)cc1	-	?	?	?	?	21µM
C=C1[C@@H](O)[C@H](CC(C)C)N(Cc2ccccc2Br)S1(=O)=O	?	?	?	23µM	?	-
Cc1cccn2c(=O)c3cc(C(=O)NCCC4=CCCCC4)n(C)c3nc12	?	-	?	-	9.2µM	-
O=C(Cn1cnc([N+](=O)[O-])c1)Nc1cc(Oc2ccc(Cl)cc2Cl)cc([N+](=O)[O-])c1	?	?	?	21µM	?	-
CCN(C(=O)CCC(=O)N(CC)c1ccccc1)c1ccccc1	-	-	-	-	-	-
O=C(NCCc1ccco1)C(=O)NCC1CCCN1S(=O)(=O)c1ccccc1 (centres undefined)	16µM	?	?	?	?	?
O=c1[nH]c(=O)n(Cc2ccco2)c2c1C(C(F)(F)F)(C(F)(F)F)N=C(CCC1CCCCC1)N2	-	-	-	-	-	-
O=C1C(=O)c2ccc(-c3ccccc3)cc2-c2ccccc21	5.8µM	3.26µM	4.11µM	3.66µM	?	3.66µM
C#CCOCCOCCOCCNc1nc(N2CCN(C(=O)CCCCCCCCCCNC(=O)[C@H](CCCCN)n3cc(C[C@@H](C)CC)nn3)CC2)nc(N2CCN(C(=O)CCCCCCCCCCNC(=O)[C@@H]([C@H](C)O)n3cc(C)nn3)CC2)n1	-[9.22 µM]	?	?	?	12µM	9.2µM
Cc1ccc2cc(CN(c3ccccc3C)S(=O)(=O)c3ccccc3)c(=O)[nH]c2c1	21µM	-	?	-	?	?
COc1cccc(/C=N/NC(=O)c2cccc([N+](=O)[O-])c2)c1OS(=O)(=O)c1ccccc1	-	-	-	-	-	10µM
O=C(c1cccc(Br)c1)c1cn(-c2ccccc2)nc1C(=O)c1ccccc1	-	-	-	-	-	11.6µM
CCc1cc2cc3c(cc2nc1SCC(=O)N1CCN(C(=O)c2ccco2)CC1)OCO3	-	-	-	-	-	?
c1ccc2c(c1)CCN(C1=Nc3cccc4cccc1c34)C2	?	?	-	?	8.2µM	?
C=CCn1c(SCC(=O)Nc2ccccc2OC)nnc1-c1ccccn1	18µM	?	?	?	?	?
O=C(Nc1ccc(-c2nc3ccccc3[nH]2)cc1)c1ccc(C(F)(F)F)cc1	.	.	-	.	.	-
CC(=O)c1cnc(-c2cccc(Cl)c2)s1	-	-	-	-	2.1µM	?
COCCCNCCC(CCC(C)C)c1ccc2c(c1)OCO2 (centres undefined)	-	15µM	?	21µM	-	?
CCOc1ccccc1NC(=O)c1cccc(S(=O)(=O)N(Cc2ccccc2)c2ccccc2OC)c1	-	-	-	-	?	8.2µM
Cn1c(=O)c2c(nc(SCC(=O)Nc3ccc(F)cc3)n2Cc2ccccc2F)n(C)c1=O	.	.	-	.	.	-
CN(C)c1ccc(/C=C/c2ccnc3ccc(-c4ccccc4)cc23)cc1	.	.	-	.	.	-
CCn1c(=O)c2cc(C(=O)N(C)c3cc(Cl)c(OC)cc3OC)sc2c2ccccc21	.	.	-	.	.	-
CCC1CN(C(=O)Nc2ccc(C)c(F)c2)c2ccccc2S1 (centres undefined)	.	.	-	.	.	-
COc1cc(/C=C(/C#N)C(=O)NCCc2c[nH]c3ccccc23)ccc1OCc1ccccc1F	3.3µM	-	?	-	5.2µM	?
O=C(Nc1ccc(F)cc1F)c1ccc(CN2CC(=O)N3CCCCC3C2=O)cc1 (centres undefined)	.	.	-	.	.	-
O=C1Nc2ccc(Br)cc2C12NNc1ccccc1O2 (centres undefined)	-	?	?	-	23µM	-
